High-throughput results (PubChem BioAssay)
Only some compounds are listed: those with a hit (about 12% of all), similar ones and a draw of the others.
Shiga inhibitor – blocks Shiga toxin action in Vero cells; Vero cells, Shiga toxin protein synthesis inhibition reporter; inhibition, % at 38.7 µM; 9.2% of 290,000 active; AID 2315; in the data active means inhibition mostly above about 28%, no sharp cut-off; inactive means mostly below about 43%
Marburg entry inh – blocks Marburg virus binding to or entry into cells; Marburg virus pseudotyped entry inhibition, cell reporter; 1.8% of 300,000 active; Potency, µM (series often up to 37.8 µM), hits mostly inhibitors; calls by dose curve; tested in HEK293 cells
Cycloheximide cs – affects cycloheximide protein synthesis inhibition readout, counter-screen; cell reporter, cycloheximide protein synthesis inhibition counterscreen; max response, %; 12% of 300,000 active; AID 2314; in the data active means max response mostly above about 13%, no sharp cut-off; inactive means mostly below about 14%; further: read at 38.3 µM for the half of the compounds with a filed dose
Lassa entry inh – blocks Lassa virus binding to or entry into cells. Lassa virus pseudotype entry inhibition, cell reporter. Potency, µM (doses to about 37.9 µM), most hits filed as inhibitors. 1.2% of 300,000 active. AID 540256; calls by dose curve; tested in HEK293 cells; further: nearly all actives have a fitted effect of over 50% in size
A number is an active result; i = inactive; ? = inconclusive; nt = not tested or not shown; + = active, no number; ! = not active in a repeat.

SMILES	Shiga inhibitor	Marburg entry inh	Cycloheximide cs	Lassa entry inh
N#C/C(=C/c1ccc(N2CCCCCC2)o1)c1ccc(Cl)cc1	i	?	i	i
COc1ccc(C(c2sc3ncnn3c2O)N2CC(C)OC(C)C2)cc1OC (stereo not drawn)	i	nt	16.8	nt
COCCSc1nnc(NC(=O)c2ccc3c(c2)OCO3)s1	i	nt	i	nt
N#C/C(=C\c1ccccn1)c1ccccn1	61	?	33	?
Cc1ccc(NC(=O)C2Cc3ccccc3C(=O)O2)cc1 (stereo not drawn)	86.8	?	36.4	i
Cc1cc(C)c2c(=O)cc(C(=O)NCc3ccccc3)oc2c1	i	?	i	i
Cc1cc(C(=O)OCC(=O)Nc2c(F)cccc2F)c(C)n1-c1ccccc1	110	?	55	?
O=C1N=C(N2CCOCC2)S/C1=C/c1cccs1	i	i	25.0	i
COc1cc(OC)c(OC)cc1/C=C/c1cc(C(=O)O)c2ccccc2n1	i	nt	i	nt
CC(=O)Nc1ccccc1NC(=O)c1ccc(C)cc1C	i	?	i	i
CCC(CC)C(=O)Nc1ccc(OCc2cc(=O)n3c4c(sc3n2)CCCC4)cc1	nt	i	nt	i
CCC1CCc2sc(C(=O)NCc3ccccn3)cc2C1 (stereo not drawn)	61	?	37	i
COc1ccc(Nc2nc3ccccc3c3nnc(C)n23)cc1Cl	nt	i	nt	i
Cc1cccc(C=Nc2ccc3c4c(cccc24)CC3)c1O	i	?	i	i
CC(=O)Nc1ccc(S(=O)(=O)N(C)CC(=O)OCCOc2cccc(C)c2)cc1	i	i	i	i
O=[N+]([O-])c1ccc(O)c(-c2nn[nH]n2)c1	53	?	37	i
CCS(=O)(=O)N1Cc2ccccc2CC1C(=O)Nc1nc2ccccc2s1 (stereo not drawn)	+	?	42.6	?
N#CC1=C(N)Oc2cc3ccccc3cc2C1c1cccs1 (stereo not drawn)	i	?	i	?
COc1cc(-c2n[nH]c(=S)n2-c2ccc(C)cc2)cc(OC)c1OC	i	i	17	i
O=C1CC(c2cccs2)Sc2nc3ccccc3n21 (stereo not drawn)	106	i	45	i
COc1ccc(Cc2c(N)nc(C)nc2N)cc1	i	i	i	i
Cc1cc(N2C(=O)C3C4CC(c5ccccc5)C(C4)C3C2=O)no1 (stereo not drawn)	i	?	i	i
CCOc1ccc(Oc2ccc(NC(=O)[C@@H](NC(N)=O)[C@@H](C)CC)cc2)cc1	i	nt	i	nt
CC(=O)c1ccc(NC(=O)N2CCCC(C(=O)c3ccc4c(c3)OCO4)C2)cc1 (stereo not drawn)	52.8	nt	15.7	nt
O=C(Nc1nccs1)c1ccc(-c2ccc(Cl)cc2)o1	94	nt	51	nt
SMILES	Shiga inhibitor	Marburg entry inh	Cycloheximide cs	Lassa entry inh
O=C(COC(=O)c1ccc(S(=O)(=O)N2CCCC2)cc1)NCc1cccs1	i	i	i	i
Cc1cc(C(=O)CSc2nnc(CCC(N)=O)n2C)c(C)n1C1CC1	nt	i	nt	i
Cc1nn(C(=O)c2cccc([N+](=O)[O-])c2)c(C)c1Cl	i	i	i	i
Cc1ccccc1-c1nc(CS(=O)(=O)CC(=O)NCCN2CCCC2)c(C)o1	i	nt	i	nt
Cc1ccc(OCCNC(=O)c2ccc3ccccc3n2)cc1	i	i	i	?
CN1CCN(C2=Nc3cc(Cl)ccc3Nc3ccccc32)CC1	i	13µM!	i	i
CC#C[C@]1(O)CC[C@H]2[C@@H]3CCC4=CC(=O)CCC4=C3[C@@H](c3ccc(N(C)C)cc3)C[C@@]21C	i	10µM!	i	8.2µM!
N=C1SCC(=O)N1c1nc(-c2ccccc2)cs1	i	i	21	?
Nc1c(Cl)nc(-c2ccccc2)nc1Cl	i	nt	13.8	nt
CCOC(=O)CC(=O)CSc1nc(-c2cccnc2)cc(C)c1C#N	i	i	i	i
CCOc1ccc2nc(NC(=O)C3CCN(C(=O)c4ccco4)CC3)sc2c1	74.0	i	26.6	i
Cc1ccc(C(=O)Nc2ccc3c(c2)OCCO3)o1	i	?	30.7	?
CCCn1c2c(c(O)c(C(=O)NCCCN(CC)CC)c1=O)CCCC2	i	10µM	i	i
CC(C)OC(=O)c1cccc(C(=O)Oc2ccccc2)n1	i	i	i	i
O=C(Cn1nnc2ccccc2c1=O)NCCc1ccc(Cl)cc1Cl	i	i	i	nt
O=C(Nc1nnc(-c2cccs2)o1)c1cccc(Oc2ccccc2)c1	i	nt	i	nt
COc1cccc(NC(=O)c2cnc[nH]2)c1	41	nt	33	nt
Cc1cc(OCC(=O)NNC(=S)NCC2CCCO2)cc(C)c1Cl (stereo not drawn)	i	i	17	?
S=C(NCc1cccnc1)Nc1ccc2c(c1)OCO2	i	i	27	i
COc1ccc(CCNC(=O)c2ccc(-c3ccc([N+](=O)[O-])cc3)o2)cc1OC	i	?	i	?
COC(=O)c1ccc(CSc2nc3ccc(S(N)(=O)=O)cc3[nH]2)cc1	i	i	i	i
CCOC(=O)c1sc(NC(=O)Nc2cccc(Cl)c2)cc1C	108	?	62	?
Nc1c(C(=O)Nc2ccccc2F)sc2nc(-c3ccco3)ccc12	96.8	?	46.9	i
CCOC(=O)c1cccc(NC(=O)CCn2cccc2)c1	i	i	i	8.9µM
COc1ccccc1CNC(=O)C1CC(c2ccccc2[N+](=O)[O-])=NO1 (stereo not drawn)	96	i	41	nt
SMILES	Shiga inhibitor	Marburg entry inh	Cycloheximide cs	Lassa entry inh
Cc1cccc(NC(=O)CSc2nc3ccccc3nc2N2CCCC2)c1C	i	nt	i	nt
CC(=O)N1CCc2cc(CNC(=O)Nc3ccc(Br)c(C)c3)ccc21	nt	nt	nt	i
Cc1ccc(NC(=O)CSc2nnc(N)s2)cc1S(=O)(=O)N1CCOCC1	nt	i	nt	?
O=C(CNC(=O)c1ccco1)OCc1ccc(C(=O)Oc2ccccc2)cc1	24	i	33	i
CC1(C)Cc2ccccc2-c2nc(NCCCO)n(-c3ccccc3)c(=O)c21	i	i	i	i
CCN(CC)c1ccc(/C=N/N2CCOCC2)c(O)c1	70.2	i	64.5	?
Cc1ccc(NC(=O)CN(C)C(=O)c2cc3ccccc3o2)cc1	i	i	i	i
O[C@H]1CN(CC2CCCCC2)[C@@H](c2ccc(Cl)cc2)C[C@H]1n1cc(C2CC2)nn1	nt	nt	nt	10µM
CC(=O)Nc1ccccc1/C=C/c1ccc2c(C)cc(C)c(O)c2n1	i	i	i	i
Oc1ccc(-c2nc3ccccn3c2NCc2ccco2)cc1	37	i	35	i
CCCSC1=NC2(CCN(C(=O)NC3CCCCC3)CC2)N=C1c1ccc(C)cc1	nt	nt	nt	i
CCn1cc(Br)c(C(=O)Nc2ccccc2C(=O)OC)n1	i	?	i	?
c1ccc(-c2ccc3c(c2)c2c4n3CCN=C4CCC2)cc1	i	25.9µM	i	i
COc1ccc(S(=O)(=O)Nc2ccccc2OC)cc1NC(=O)c1cc2ccccc2oc1=O	148	?	38	?
O=C(c1ccco1)N1CCN(Cc2nnc(-c3ccccc3)o2)CC1	i	i	i	i
CC(CN1CCCCC1)OC(=O)/C=C/c1ccccc1 (stereo not drawn)	i	nt	i	nt
O=C(Nc1ccc(F)cc1)c1ccccc1	103.1	?	44.1	?
COc1cccc(Nc2ncnc3ccccc23)c1	98.7	i	30.5	i
COc1ccc(C(=O)COc2cccc(NC(=O)c3ccco3)c2)cc1	i	i	12	i
O=C1CN(C(=O)c2ccccc2)c2ccccc2N1	i	i	i	i
O=C(CSc1ncnc2sc3c(c12)CCC3)Nc1ccccc1C(=O)O	i	i	i	i
CC(C)Sc1nc(SCC(=O)NCc2ccco2)c2c3c(sc2n1)COC(C)(C)C3	183.0	i	92.9	i
